Results filed as inconclusive are left out. The source made the active and inactive calls. How the source made its calls, unless noted: active means hit-call score of the fitted dose curve at least 0.9, where 1 is the maximum; inconclusive means response in the unintended direction; inactive means score below 0.9.
Key:
[1] = Tanguay_ZF_120hpf_PE_legacy: (Legacy) Oregon State University Tanguay Lab 120 Hour Post-fertilization zebrafish Assay for Pericardial Edema (AID 2283640)
How it was run: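 Tropical 5D wild-type zebrafish embryos were statically exposed until 120 hpf at 28C, with 0.64% DMSO final. Pericardial edema was scored by brightfield as present or absent; endpoints were not scored in dead embryos.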

[2] = Tanguay_ZF_120hpf_BRAI_legacy: (Legacy) Oregon State University Tanguay Lab 120 Hour Post-fertilization zebrafish Assay for Brain Malformation (AID 2283641)
How it was run: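 Tropical 5D wild-type zebrafish embryos exposed statically until 120 hpf at 28C, 0.64% DMSO final, sealed and dark. Brain malformation scored present/absent by brightfield at 120 hpf; dead embryos excluded. Trimethyltin chloride 5uM positive control.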

[3] = Tanguay_ZF_120hpf_SOMI_legacy: (Legacy) Oregon State University Tanguay Lab 120 Hour Post-fertilization zebrafish Assay for Somite Malformation (AID 2283647)
How it was run: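 Dechorionated Tropical 5D wild-type zebrafish embryos, one per well from 6 hpf, statically exposed at 28C to 120 hpf in 0.64% DMSO; somite malformation scored present/absent by brightfield; trimethyltin 5 uM positive control; dead embryos not scored.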

[4] = Tanguay_ZF_120hpf_PFIN_legacy: (Legacy) Oregon State University Tanguay Lab 120 Hour Post-fertilization zebrafish Assay for Pectoral Fin Malformation (AID 2283648);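 further: each larva judged yes or no for fin defect by brightfield with dead larvae skipped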
How it was run: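 Pectoral fin malformation was recorded as a binary endpoint at 120 hpf in wild-type Tropical 5D larvae, which had been dechorionated and exposed statically from 6 hpf at 28C in 0.64% DMSO. Dead embryos were excluded.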

[5] = Tanguay_ZF_120hpf_CFIN_legacy: (Legacy) Oregon State University Tanguay Lab 120 Hour Post-fertilization zebrafish Assay for Caudal Fin Malformation (AID 2283649)
How it was run: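 Dechorionated Tropical 5D wild-type embryos, one per well from 6 hpf, static exposure to 120 hpf at 28C in 0.64% DMSO. Caudal fin malformation scored by brightfield as present/absent; not scored in dead embryos.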

[6] = Tanguay_ZF_120hpf_PIG_legacy: (Legacy) Oregon State University Tanguay Lab 120 Hour Post-fertilization zebrafish Assay for Pigmentation Malformation (AID 2283650)
How it was run: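 Pigment malformation recorded as a binary call at 120 hpf in zebrafish (Tropical 5D) exposed singly from 6 hpf after pronase dechorionation. Static, sealed, 28C exposure, 0.64% DMSO; mortality excludes scoring; positive-direction fit against DMSO.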

[7] = Tanguay_ZF_120hpf_CIRC_legacy: (Legacy) Oregon State University Tanguay Lab 120 Hour Post-fertilization zebrafish Assay for Circulatory Malformation (AID 2283651)
How it was run: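 Embryos are dechorionated at 4 hpf, plated one per well at 6 hpf, then held under static exposure at 28C until 120 hpf. Malformations are recorded as binary calls; mortality excludes other endpoints.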

[8] = Tanguay_ZF_120hpf_SWIM_legacy: (Legacy) Oregon State University Tanguay Lab 120 Hour Post-fertilization zebrafish Assay for Swim Bladder Malformation (AID 2283654);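 further: swim bladder malformation in each larva scored yes or no under brightfield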
How it was run: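 Scoring is binary for swim bladder defects at 120 hpf, by brightfield inspection of zebrafish larvae. Embryos were exposed singly from 6 hpf after pronase dechorionation, at 28C with 0.64% DMSO; mortality excluded scoring.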

[9] = read-out: kallikrein-3 (KLK3), KLK3 (gene 354); assay: LTEA_HepaRG_KLK3: Life Technologies and Expression Analysis (LTEA) Assay for kallikrein-3 (KLK3) using HepaRG (AID 2283652; active means hit-call score of the fitted dose curve at least 0.9, where 1 is the maximum; inactive means score below 0.9); conditions: mRNA level, 48 h; actives raise or lower the signal
How it was run: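 KLK3 transcript levels were measured by TaqMan qRT-PCR with normalisation to three housekeeping genes. HepaRG cultures received chemicals for 48 h at up to 100 uM (half-log, 8 points, 0.5% DMSO vehicle), fitted in both directions against DMSO.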

[10] = read-out: solute carrier (SLC22A6), SLC22A6 (gene 9356); assay: LTEA_HepaRG_SLC22A6: Life Technologies and Expression Analysis (LTEA) Assay for solute carrier (SLC22A6) using HepaRG (AID 2283653; active means hit-call score of the fitted dose curve at least 0.9, where 1 is the maximum; inactive means score below 0.9); conditions: mRNA level, 48 h; actives raise or lower the signal
How it was run: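 Differentiated HepaRG cells exposed 48 h in serum-free induction medium to 8 half-log concentrations, top 100 uM, in 0.5% DMSO; SLC22A6 mRNA by Fluidigm qRT-PCR normalized to ACTB, GAPDH, POLR2A, fitted bidirectionally versus DMSO.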

Measured: AC50

CCCCOCCO
inactive: [1] | [2] | [3] | [4] | [5] | [6] | [7] | [8]

O=C(O)c1ccccc1C(c1ccc(O)cc1)c1ccc(O)cc1
inactive: [1] | [3] | [4] | [5] | [6] | [7] | [8]

CCc1ccc(CCOc2ccc(CC3SC(=O)NC3=O)cc2)nc1 (centres undefined)
inactive: [1] | [2] | [3] | [4] | [5] | [6] | [7]

O=C(OCCOCCOC(=O)c1ccccc1)c1ccccc1
inactive: [1] | [2] | [4] | [5] | [7] | [9] | [10] | [8]

Cc1oc(-c2ccccc2)nc1CCOc1ccc(C[C@H](Nc2ccccc2C(=O)c2ccccc2)C(=O)O)cc1
inactive: [2] | [3] | [4] | [5] | [8]

CCCCC(CC)COC(=O)CCCCC(=O)OCC(CC)CCCC (centres undefined)
inactive: [2] | [3] | [4] | [5] | [7] | [8]

Cc1cc(C)c(O)c(C)c1
inactive: [3] | [4] | [5] | [8]

COc1ccc([N+](=O)[O-])cc1N
inactive: [3] | [4] | [5] | [7] | [8]

CCCCCCCCOC(=O)CCCCCCCCC(=O)OCCCCCCCC
inactive: [2] | [3] | [4] | [5] | [8]

C=C(C)C(=O)OCCC(F)(F)C(F)(F)C(F)(F)C(F)(F)C(F)(F)C(F)(F)F
inactive: [4] | [5] | [7] | [9] | [10] | [8]

Oc1cc2ccccc2c2ccccc12
active: [2] 36.2 µM | [3] 12.4 µM | [4] 12.1 µM | [5] 36.5 µM | [7] 10.2 µM | [8] 10.3 µM

OCCC(F)(F)C(F)(F)C(F)(F)C(F)(F)C(F)(F)C(F)(F)F
inactive: [2] | [3] | [5] | [6] | [7] | [8]

CCC(=C(c1ccc(O)cc1)c1ccc(OCCN(C)C)cc1)c1ccccc1
inactive: [3] | [4] | [7] | [8]

CC1=C(/C=C/C(C)=C/C=C/C(C)=C/C(=O)O)C(C)(C)CCC1
active: [2] 0.237 µM | [3] 0.323 µM | [4] 0.248 µM | [5] 0.186 µM
inactive: [7] | [8]

O=c1c(-c2ccc(O)cc2)coc2cc(O)ccc12
inactive: [3] | [4] | [6] | [7] | [8]

CC#C[C@]1(O)CC[C@H]2[C@@H]3CCC4=CC(=O)CCC4=C3[C@@H](c3ccc(N(C)C)cc3)C[C@@]21C
inactive: [3] | [5] | [6] | [7] | [8]

CN(C)C=O
inactive: [2] | [3] | [4] | [5] | [7] | [8]

C#C[C@]1(O)CC[C@H]2[C@@H]3CCC4=CC(=O)CC[C@@H]4[C@H]3CC[C@@]21C
inactive: [4] | [5] | [6] | [10] | [8]

CCOC(=O)CC(O)(CC(=O)OCC)C(=O)OCC
inactive: [2] | [3] | [4] | [7] | [8]

OCCC(F)(F)C(F)(F)C(F)(F)C(F)(F)C(F)(F)C(F)(F)C(F)(F)C(F)(F)F
inactive: [2] | [3] | [4] | [5] | [7] | [8]

CC(C)(C)CC(C)(C)c1ccc(O)c(-n2nc3ccccc3n2)c1
inactive: [2] | [3] | [4] | [5] | [7] | [8]

CC(C)CCCCCCOC(=O)CCCCC(=O)OCCCCCCC(C)C
inactive: [2] | [3] | [5] | [7] | [8]

Oc1cccc(O)c1
inactive: [2] | [3] | [7] | [8]

COCC(C)OCC(C)O (centres undefined)
inactive: [2] | [3] | [4] | [7] | [8]

c1ccc2c(c1)Cc1ccccc1-2
inactive: [2] | [3] | [5] | [8]

CC(C)(C)c1cccc(C(C)(C)C)c1O
inactive: [2] | [3] | [7] | [8]

Nc1cccc2c(N)cccc12
inactive: [2] | [3] | [4] | [5] | [8]

c1ccc2c(c1)ccc1ccccc12
inactive: [2] | [4] | [5] | [7] | [8]

COCC(C)O (centres undefined)
inactive: [2] | [3] | [4] | [6] | [8]

CC(C)(C)c1cc(C(C)(C)C)c(O)c(C(C)(C)C)c1
inactive: [2] | [4] | [5] | [7] | [10] | [8]

CCCOc1sc(C(=O)N2CCC(c3cc(CN)ccc3F)CC2)c(C)c1Br
inactive: [2] | [3] | [4] | [7] | [8]

Reference: PubChem BioAssay (EPA / NIEHS)
